Measurements published in PubChem BioAssay (Tox21).
Results filed as inconclusive are left out. Entries that show only a call come without a potency. Activity calls are given as the source filed them. Calls come from the whole dose curve. Bridge positions count the residues as written; N and C are the ends. Square brackets hold non-standard residues; d marks the D form. Peptide text beside a SMILES is read from it. hArg = N=C(N)NCCCC[C@H](N)C(=O)O; Mpa = O=C(O)CCS

Assay: p53 small molecule agonists, cell-based qHTS assay with human liver microsomes (AID 1963577);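 note: p53 response element beta-lactamase reporter cells with liver microsomes plus NADPH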
How it was run: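 Reporter activation was measured by LiveBLAzer fluorescence intensity in p53RE-bla cells, which had been exposed to compounds for 16 h at 37 C alongside 0.5 mg/mL human liver microsomes and 0.5 mg/mL NADPH (final concentrations).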

| Compound | Potency |
| --- | --- |
| Nc1ccc(-c2ccc(F)cc2)cc1 | inactive |
| Nc1nc(N)c2nc(CNc3ccc(C(=O)N[C@@H](CCC(=O)O)C(=O)O)cc3)cnc2n1 | inactive |
| CCc1c(C)[nH]c2c1C(=O)C(CN1CCOCC1)CC2 (configuration not stated) | inactive |
| CC1=CCCC(C)(C)C12CCC(C)O2 (configuration not stated) | inactive |
| CC(C)C[C@H](NC(=O)[C@H](Cc1ccccc1)NC(=O)c1cnccn1)B(O)O | inactive |
| COC(=O)c1ccc(C(=O)O)cc1 | inactive |
| O=C(Cl)c1cc(Cl)cc(Cl)c1 | inactive |
| CCOCN(C(=O)CS(=O)(=O)O)c1c(C)cccc1CC | inactive |
| O=C(O)CCCl | inactive |
| Nc1ccc(N)c2ccccc12 | inactive |
| O=C1c2ccccc2-c2ccccc21 | inactive |
| CC(CN=Cc1ccccc1O)N=Cc1ccccc1O (configuration not stated) | inactive |
| CCCc1ccccc1O | inactive |
| C[Si](C)(C)C | inactive |
| CNC(=S)NN | inactive |
| CC1=Nc2ccccc2C1(C)C | inactive |
| CCCCNCCCC | inactive |
| NC(=O)[C@@H]1CSSCCC(=O)N[C@@H](CCCCN=C(N)N)C(=O)NCC(=O)N[C@@H](CC(=O)O)C(=O)N[C@@H](Cc2c[nH]c3ccccc23)C(=O)N2CCC[C@H]2C(=O)N1 ([Mpa][hArg]GDWPC-NH2; disulfide 1-7) | inactive |
| COc1ccc(NC(=O)CC(C)=O)cc1 | inactive |

| Compound | Potency |
| --- | --- |
| Cc1ccc(O)c(C(=O)c2ccccc2)c1 | inactive |
| COC(=O)Nc1nc2ccc(C(=O)C3CC3)cc2[nH]1 | inactive |
| CCO[Si](CC(C)C)(OCC)OCC | inactive |
| C=CC(=O)OCC(C)OCC(C)OCC(C)OC(=O)C=C (configuration not stated) | inactive |
| C=CC(=O)OCCn1c(=O)n(CCOC(=O)C=C)c(=O)n(CCOC(=O)C=C)c1=O | inactive |
| CCCCN(CCN(CCCC)C(=O)N1CCOCC1)C(=O)N1CCOCC1 | inactive |
| Cc1cc(C)c(C)c(C)c1 | inactive |
| c1ccc(C[n+]2cccc3ccccc32)cc1 | inactive |
| CC[C@]1(O)C[C@H]2CN(CCc3c([nH]c4ccccc34)[C@@](C(=O)OC)(c3cc4c(cc3OC)N(C=O)[C@H]3[C@@](O)(C(=O)OC)[C@H](OC(C)=O)[C@]5(CC)C=CCN6CC[C@]43[C@@H]65)C2)C1 | inactive |
| CCCCNC1CC(C)(C)NC(C)(C)C1 | inactive |
| COc1cc(NS(=O)(=O)c2ccc(N)cc2)nc(C)n1 | inactive |
| CC(C)c1cccc(C(C)C)c1N1C(=O)c2ccc(O)cc2C1=O | inactive |
| C/C(=C\c1ccc(C(=O)O)cc1)c1ccc2c(c1)C(C)(C)CCC2(C)C | inactive |
| Cc1cc(C2CCCCC2)n(O)c(=O)c1 | inactive |
| Cc1cc(CCN2CCN(c3nsc4ccccc34)CC2)cc2c1NC(=O)CC2(C)C | inactive |
| CC[N+](C)(CC)CC | inactive |
| Nc1ccc(F)cc1F | inactive |
| C[C@]12CC[C@H]3C(=CCc4cc(O)ccc43)[C@@H]1CCC2=O | inactive |
